This is part of a sample that, as a whole, favours compounds with a hit. Of some 83,000 tested, about 20% had one in any assay.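 Values shown are percent growth following 48 h exposure of cells in 96-well plates to a single concentration of compound; below 10 was considered active.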 Active and inactive are the calls of the source.
What was measured:
Assay in all cases: NCI-60 one-dose screen, 48 h (100 = growth as untreated, 0 = no growth, -100 = all killed)
Details in all cases: 10 µM unless noted
NCI-H23 lung = test system: NCI-H23 lung
NCI-H226 lung = test system: NCI-H226 lung
NCI-H322M lung = test system: NCI-H322M lung
HOP-62 NSCLC = test system: HOP-62 NSCLC
NCI-H460 lung = test system: NCI-H460 lung
HOP-92 NSCLC = test system: HOP-92 NSCLC
NCI-H522 lung = test system: NCI-H522 lung
A549/ATCC NSCLC = test system: A549/ATCC NSCLC
786-0 renal = test system: 786-0 renal
COLO 205 colon = test system: COLO 205 colon
DU-145 prostate = test system: DU-145 prostate
K-562 leukemia = test system: K-562 leukemia
MALME-3M melanoma = test system: MALME-3M melanoma
MDA-MB-231 breast = test system: MDA-MB-231 breast
RXF 393 renal = test system: RXF 393 renal
SF-268 CNS = test system: SF-268 CNS
SF-295 CNS = test system: SF-295 CNS
SF-539 CNS = test system: SF-539 CNS
UACC-257 melanoma = test system: UACC-257 melanoma
M14 melanoma = test system: M14 melanoma

Measured: growth

C=C1C(=O)O[C@H]2[C@H]1CC/C(COC(=O)/C=C/c1cccnc1)=C\CC[C@@]1(C)O[C@@H]21
inactive: NCI-H23 lung 56.2% | NCI-H226 lung 38.5% | NCI-H322M lung 93.6% | HOP-62 NSCLC 72.4% | NCI-H460 lung 77.4% | HOP-92 NSCLC 19.1% | A549/ATCC NSCLC 61.8% | DU-145 prostate 13.1% | MDA-MB-231 breast 38.7% | SF-268 CNS 57.6% | SF-295 CNS 84.4% | UACC-257 melanoma 28.9% | M14 melanoma 26.3%
active: NCI-H522 lung -43.5% | 786-0 renal 2.95% | COLO 205 colon -46% | K-562 leukemia 6.99% | MALME-3M melanoma -35.9% | RXF 393 renal -9.04% | SF-539 CNS 6.08%

Cc1c(Cl)cccc1NC(=O)c1sc2nc3c(cc2c1N)CCCCCC3
inactive: NCI-H23 lung 42.7% | NCI-H226 lung 52.2% | NCI-H322M lung 45.6% | HOP-62 NSCLC 30.6% | HOP-92 NSCLC 29.3% | A549/ATCC NSCLC 19.1% | 786-0 renal 23.3% | MALME-3M melanoma 58% | MDA-MB-231 breast 34.2% | RXF 393 renal 12.2% | SF-268 CNS 35.7% | SF-295 CNS 24.6% | UACC-257 melanoma 59.6%
active: NCI-H460 lung 8.77% | NCI-H522 lung -27.7% | COLO 205 colon -12% | DU-145 prostate 9.29% | K-562 leukemia 9.93% | SF-539 CNS 0.159% | M14 melanoma 8.66%

O=CN1N=C(c2ccc(Cl)cc2)CC1c1cccc(Nc2ccnc3cc(C(F)(F)F)ccc23)c1 (stereo not given)
inactive: NCI-H23 lung 50.6% | NCI-H226 lung 61.9% | NCI-H322M lung 82.4% | HOP-62 NSCLC 67.1% | NCI-H460 lung 57.9% | HOP-92 NSCLC 66.3% | NCI-H522 lung 57% | A549/ATCC NSCLC 61.4% | 786-0 renal 81.5% | COLO 205 colon 60.1% | DU-145 prostate 70.1% | K-562 leukemia 24.9% | MALME-3M melanoma 77.5% | MDA-MB-231 breast 80.7% | RXF 393 renal 71.4% | SF-268 CNS 58.9% | SF-295 CNS 51.4% | SF-539 CNS 78.7% | UACC-257 melanoma 52.1% | M14 melanoma 74%

O=C(C[n+]1cccc2cc(Cl)ccc21)c1ccc2c(c1)CCCC2
inactive: NCI-H226 lung 39% | NCI-H322M lung 61.6% | HOP-62 NSCLC 36.2% | NCI-H460 lung 19.8% | A549/ATCC NSCLC 34.5% | 786-0 renal 80.4% | DU-145 prostate 10.5% | K-562 leukemia 10.6% | RXF 393 renal 62% | SF-268 CNS 27.6% | SF-295 CNS 47.2% | M14 melanoma 32.6%
active: NCI-H23 lung 8.05% | HOP-92 NSCLC 4.68% | NCI-H522 lung -3.94% | COLO 205 colon 2.8% | MALME-3M melanoma -30.9% | MDA-MB-231 breast 5.63% | SF-539 CNS -10.9% | UACC-257 melanoma 5.48%

CCc1n(Cc2ccc3ccccc3c2)c2ccccc2[n+]1Cc1ccc2ccccc2c1
inactive: NCI-H23 lung 28.8% | NCI-H226 lung 64.9% | NCI-H322M lung 90.7% | HOP-62 NSCLC 81.3% | NCI-H460 lung 53.6% | HOP-92 NSCLC 21.8% | NCI-H522 lung 12.1% | A549/ATCC NSCLC 74.2% | 786-0 renal 89% | COLO 205 colon 25% | DU-145 prostate 67.7% | K-562 leukemia 35.3% | MALME-3M melanoma 54.1% | MDA-MB-231 breast 60.3% | RXF 393 renal 94.1% | SF-268 CNS 64.7% | SF-295 CNS 93.3% | SF-539 CNS 68.8% | UACC-257 melanoma 59% | M14 melanoma 48.7%

Nc1c(C(=O)Nc2ccccn2)sc2nc3c(cc12)C(=O)CCC3
active: NCI-H460 lung 6.33% | COLO 205 colon 7.57% | DU-145 prostate 5.74% | RXF 393 renal 1.88%
inactive: NCI-H23 lung 46.1% | NCI-H226 lung 74.7% | NCI-H322M lung 43.6% | HOP-62 NSCLC 40.6% | HOP-92 NSCLC 87.3% | NCI-H522 lung 12% | A549/ATCC NSCLC 18% | 786-0 renal 35.4% | K-562 leukemia 22.2% | MALME-3M melanoma 58.2% | MDA-MB-231 breast 51.6% | SF-268 CNS 53.1% | SF-295 CNS 16.2% | SF-539 CNS 14.6% | UACC-257 melanoma 69.8% | M14 melanoma 18.3%

N#Cc1ccc(N2Cc3cc(Cl)ccc3OC3=C2C(=O)N(Cc2ccccc2)C3=O)cc1
active: HOP-92 NSCLC -63.8% | NCI-H522 lung -57.2% | 786-0 renal -82.4% | COLO 205 colon -69.2% | DU-145 prostate -75.7% | K-562 leukemia -22.3% | MALME-3M melanoma -64.4% | MDA-MB-231 breast -15.9% | RXF 393 renal -79.8% | SF-268 CNS -43.3% | SF-539 CNS -60.3% | UACC-257 melanoma -56.1% | M14 melanoma -35.7%
inactive: NCI-H23 lung 10.8% | NCI-H226 lung 100% | NCI-H322M lung 96.3% | HOP-62 NSCLC 59% | NCI-H460 lung 34.7% | A549/ATCC NSCLC 66.3% | SF-295 CNS 69.4%

Reference: PubChem BioAssay (NCI)
